Records with an inconclusive call do not appear. Calls of active or inactive are those of the source. Unless noted, calls follow the shape of the dose curve; as a rule, active = well fitted curve in the direction sought with a large enough effect in the repeat runs; inconclusive = weak or mixed curves; inactive = no such curve, though single readings can be large; an effect the other way counts as inactive or inconclusive.
Tests used:
[1] = qHTS assay to identify small molecule antagonists of the sonic hedgehog signaling (Shh) pathway (AID 1259369; calls by dose curve; also: nearly all actives have a fitted effect of over 45% in size)
Summary of the method: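 NIH/3T3-derived 3T3Gli1-Luc cells with stably integrated Gli1-Luc reporter were preincubated 4hr at 37 C, then given compounds in DMSO plus Shh conditioned medium and incubated 24hr. Firefly luciferase luminescence read after 30min reagent at room temperature.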

[2] = biological target: Estrogen receptor beta (Homo sapiens) (UniProt Q92731); test: qHTS assay to identify small molecule agonists of the estrogen receptor beta (ER-beta) signaling pathway (AID 1259377; active = well fitted activation curve with a large enough effect in the signal ratio in the repeat runs, not every such curve was filed as active; the % refers to the signal ratio)
Estrogen receptor beta (Homo sapiens), sequence (Q92731 whole entry, looked up): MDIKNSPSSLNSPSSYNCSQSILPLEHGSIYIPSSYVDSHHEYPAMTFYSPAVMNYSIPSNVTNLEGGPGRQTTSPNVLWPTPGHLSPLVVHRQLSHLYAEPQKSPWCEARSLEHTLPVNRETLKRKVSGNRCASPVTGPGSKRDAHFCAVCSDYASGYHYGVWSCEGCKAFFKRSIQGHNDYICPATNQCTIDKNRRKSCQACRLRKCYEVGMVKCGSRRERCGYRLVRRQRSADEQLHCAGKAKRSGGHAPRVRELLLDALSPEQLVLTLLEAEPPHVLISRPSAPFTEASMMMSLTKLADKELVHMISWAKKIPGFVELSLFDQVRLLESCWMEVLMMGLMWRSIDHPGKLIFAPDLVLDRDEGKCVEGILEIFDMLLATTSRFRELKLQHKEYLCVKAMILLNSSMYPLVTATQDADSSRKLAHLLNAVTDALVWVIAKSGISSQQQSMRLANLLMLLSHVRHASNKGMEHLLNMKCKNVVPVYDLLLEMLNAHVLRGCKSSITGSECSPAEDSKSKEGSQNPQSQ
Summary of the method: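 In HEK293T cells bearing a UAS-beta-lactamase reporter under ER-beta control, DMSO-delivered compounds were incubated for 16 hr at 37C. Activity was detected as fluorescence 2 hours after LiveBLAzer B/G FRET substrate addition.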

[3] = biological target: Estrogen receptor beta (Homo sapiens) (UniProt Q92731); test: qHTS assay to identify small molecule antagonists of the estrogen receptor beta (ER-beta) signaling pathway (AID 1259378; active = well fitted inhibition curve with a large enough effect in the signal ratio in the repeat runs, not every such curve was filed as active; the % refers to the signal ratio)
Summary of the method: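 Antagonist mode: compounds added to beta-lactamase reporter HEK293T ER-beta-UAS cells stimulated with E2 (1nM final), 16 hr at 37C. LiveBLAzer B/G FRET substrate, 2 hours room temperature, fluorescence read-out.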

[4] = qHTS assay to identify small molecule agonists of the androgen receptor (AR) signaling pathway in the presence of an antagonist - cell viability counter screen (AID 1259379); also: series mostly up to about 92 µM; nearly all actives have a fitted effect of over 25% in size
Summary of the method: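 MDA-kb2 human breast carcinoma cells (stable MMTV-luciferase, AR/GR responsive) were seeded 3,000 cells/well, pre-incubated 5 hr at 37C without CO2, then given 3.0uM nilutamide and compounds at 15 concentrations for 16 hr. Viability was read by CellTiter-Fluor fluorescence.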

[5] = qHTS assay to identify small molecule agonists of the estrogen receptor beta (ER-beta) signaling pathway - cell viability counter screen (AID 1259380); also: nearly all actives have a fitted effect of over 30% in size
Summary of the method: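 ER-beta-UAS-bla HEK293T cells in medium with 2% charcoal-stripped FBS were preincubated 6 hr at 37C, dosed with compound in DMSO for 16 hr, then after the bla read, CellTiter-Glo was added for 30 min at room temperature; luminescence recorded.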

[6] = biological target: Androgen receptor (Homo sapiens) (UniProt P10275); test: qHTS assay to identify small molecule agonists of the androgen receptor (AR) signaling pathway in the presence of an antagonist (AID 1259381; calls by dose curve; also: nearly all actives have a fitted effect of over 15% in size)
Androgen receptor (Homo sapiens), sequence (P10275 whole entry, looked up): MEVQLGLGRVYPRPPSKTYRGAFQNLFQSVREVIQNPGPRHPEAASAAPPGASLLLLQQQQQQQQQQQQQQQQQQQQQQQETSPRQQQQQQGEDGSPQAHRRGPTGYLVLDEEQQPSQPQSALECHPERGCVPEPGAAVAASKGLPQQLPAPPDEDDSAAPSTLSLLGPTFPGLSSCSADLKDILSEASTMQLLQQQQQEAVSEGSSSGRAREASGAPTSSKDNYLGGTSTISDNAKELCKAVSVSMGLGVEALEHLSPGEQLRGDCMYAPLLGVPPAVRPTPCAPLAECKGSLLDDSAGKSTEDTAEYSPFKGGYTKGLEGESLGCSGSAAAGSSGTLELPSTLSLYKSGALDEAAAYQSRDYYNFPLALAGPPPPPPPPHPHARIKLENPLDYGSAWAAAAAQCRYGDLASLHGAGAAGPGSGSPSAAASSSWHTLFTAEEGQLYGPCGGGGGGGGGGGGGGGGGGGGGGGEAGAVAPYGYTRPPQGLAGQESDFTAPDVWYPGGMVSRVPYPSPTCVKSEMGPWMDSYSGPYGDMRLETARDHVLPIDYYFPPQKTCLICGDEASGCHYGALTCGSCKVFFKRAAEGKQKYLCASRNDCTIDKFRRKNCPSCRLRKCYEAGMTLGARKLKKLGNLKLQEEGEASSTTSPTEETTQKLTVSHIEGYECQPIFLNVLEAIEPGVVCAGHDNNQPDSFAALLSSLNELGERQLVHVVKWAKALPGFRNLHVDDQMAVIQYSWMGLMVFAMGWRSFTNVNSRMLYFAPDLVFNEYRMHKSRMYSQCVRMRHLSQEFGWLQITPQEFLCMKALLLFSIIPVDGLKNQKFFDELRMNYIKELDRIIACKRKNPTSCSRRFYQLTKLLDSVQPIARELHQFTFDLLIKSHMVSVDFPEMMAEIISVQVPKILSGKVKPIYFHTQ
Summary of the method: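 MDA-kb2 human breast carcinoma cells carrying an MMTV-luciferase reporter (AR- and GR-responsive) were treated with compounds at 15 concentrations plus 3.0uM final nilutamide for 16hr at 37C without CO2; luminescence was read after ONE-Glo addition.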

[7] = qHTS assay to identify small molecule agonists or antagonists of the thyroid stimulating hormone receptor (TSHR) signaling pathway - wild type cell line counter screen (AID 1259384; calls by dose curve)
Summary of the method: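 Counter screen in untransfected Hek293: compounds (15-point titration, triplicate) plus phosphodiesterase inhibitor Ro20-1724 added after 18 h plating; 30 min RT. Intracellular cAMP via competitive d2/cryptate immunoassay, 1 h incubation.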

[8] = biological target: Thyrotropin receptor (Homo sapiens) (UniProt P16473); test: qHTS assay to identify small molecule antagonists of the thyroid stimulating hormone receptor (TSHR) signaling pathway (AID 1259385; calls by dose curve; also: nearly all actives have a fitted effect of over 20% in size)
Thyrotropin receptor (Homo sapiens), sequence (P16473 whole entry, looked up): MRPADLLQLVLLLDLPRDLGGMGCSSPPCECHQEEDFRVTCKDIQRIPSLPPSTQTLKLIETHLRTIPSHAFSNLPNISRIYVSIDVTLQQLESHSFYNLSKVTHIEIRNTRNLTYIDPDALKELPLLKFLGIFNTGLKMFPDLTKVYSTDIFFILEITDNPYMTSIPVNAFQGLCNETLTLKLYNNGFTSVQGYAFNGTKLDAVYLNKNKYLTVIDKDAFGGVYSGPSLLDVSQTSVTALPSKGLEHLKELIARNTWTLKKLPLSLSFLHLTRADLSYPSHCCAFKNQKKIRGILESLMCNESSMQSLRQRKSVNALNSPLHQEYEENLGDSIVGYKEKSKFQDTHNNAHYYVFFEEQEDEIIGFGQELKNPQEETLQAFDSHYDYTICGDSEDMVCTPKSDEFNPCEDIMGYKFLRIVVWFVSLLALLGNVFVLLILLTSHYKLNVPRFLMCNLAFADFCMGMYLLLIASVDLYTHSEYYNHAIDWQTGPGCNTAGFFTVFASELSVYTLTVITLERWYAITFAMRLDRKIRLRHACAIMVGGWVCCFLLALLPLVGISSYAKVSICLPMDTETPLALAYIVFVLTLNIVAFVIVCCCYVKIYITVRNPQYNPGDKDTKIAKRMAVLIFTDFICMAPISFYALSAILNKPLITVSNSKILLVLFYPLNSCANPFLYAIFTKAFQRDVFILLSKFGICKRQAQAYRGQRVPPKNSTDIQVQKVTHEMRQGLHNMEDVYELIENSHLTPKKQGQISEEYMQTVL
Summary of the method: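 Antagonist mode: compound-treated TSHR-expressing HEK293 cells were stimulated with 1.5 ng/mL TSH (final) in presence of Ro20-1724 for 30 min at RT. HTRF cAMP detection after 1 h; each compound tested at 15 concentrations, triplicate.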

[9] = qHTS assay to identify small molecule agonists of the estrogen receptor alpha (ER-alpha) signaling pathway in the presence of an antagonist - cell viability counter screen (AID 1259386);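 also: series mostly up to about 92 µM; cells exposed to compounds for 22 h at 37 °C before the viability read; nearly all actives have a fitted effect of over 30% in size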
Summary of the method: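 VM7Luc4E2 cells (endogenous full-length ER-alpha, 4×ERE-luciferase) were held 5 days in phenol red-free medium with 10% charcoal-stripped FBS, plated, then given 10.0nM ICI-182,780 and compounds at 15 concentrations for 22hr at 37C; viability read by CellTiter-Fluor fluorescence.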

[10] = biological target: Progesterone receptor (Homo sapiens) (UniProt P06401); test: qHTS assay to identify small molecule agonists of the progesterone receptor (PR) signaling pathway (AID 1346784; calls by dose curve; also: nearly all actives have a fitted effect of over 30% in size)
Progesterone receptor (Homo sapiens), sequence (P06401 whole entry, looked up): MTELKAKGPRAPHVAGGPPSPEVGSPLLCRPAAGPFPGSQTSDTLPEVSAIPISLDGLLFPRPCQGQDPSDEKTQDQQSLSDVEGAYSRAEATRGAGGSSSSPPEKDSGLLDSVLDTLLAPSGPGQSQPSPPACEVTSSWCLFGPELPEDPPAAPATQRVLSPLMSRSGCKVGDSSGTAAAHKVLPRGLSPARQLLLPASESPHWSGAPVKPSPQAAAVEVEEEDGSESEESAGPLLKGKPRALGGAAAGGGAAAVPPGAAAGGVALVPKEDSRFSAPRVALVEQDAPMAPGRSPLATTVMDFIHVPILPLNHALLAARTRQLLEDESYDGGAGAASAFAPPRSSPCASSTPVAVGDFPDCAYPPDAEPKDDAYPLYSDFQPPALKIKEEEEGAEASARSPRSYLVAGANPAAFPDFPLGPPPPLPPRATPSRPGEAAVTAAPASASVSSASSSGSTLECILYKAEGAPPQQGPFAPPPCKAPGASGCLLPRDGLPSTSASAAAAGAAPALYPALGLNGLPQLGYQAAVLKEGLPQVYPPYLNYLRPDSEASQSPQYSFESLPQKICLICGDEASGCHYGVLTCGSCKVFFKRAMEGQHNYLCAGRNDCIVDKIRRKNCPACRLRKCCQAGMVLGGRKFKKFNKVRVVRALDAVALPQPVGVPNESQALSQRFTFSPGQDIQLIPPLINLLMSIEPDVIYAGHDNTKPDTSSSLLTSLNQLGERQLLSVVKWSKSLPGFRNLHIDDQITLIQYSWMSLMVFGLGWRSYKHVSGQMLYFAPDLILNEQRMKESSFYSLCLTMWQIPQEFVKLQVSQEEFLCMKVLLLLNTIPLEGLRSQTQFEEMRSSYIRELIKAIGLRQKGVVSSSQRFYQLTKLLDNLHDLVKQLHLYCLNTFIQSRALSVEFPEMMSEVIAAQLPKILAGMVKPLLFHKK
Summary of the method: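 Using charcoal-stripped serum (2%) to limit endogenous steroids, PR-UAS-bla HEK 293T cells received compounds for 16 hr at 37C after 6 hr plating; beta-lactamase FRET fluorescence was recorded following 2 hr substrate loading at room temperature.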

[11] = biological target: Progesterone receptor (Homo sapiens) (UniProt P06401); test: qHTS assay to identify small molecule antagonists of the progesterone receptor (PR) signaling pathway (AID 1346795; active = well fitted inhibition curve with a large enough effect in the signal ratio in the repeat runs, not every such curve was filed as active; the % refers to the signal ratio)
Summary of the method: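 Inhibition of R5020-induced (1 nM final) beta-lactamase reporter signal in PR-UAS-bla HEK293T cells was scored by FRET fluorescence after overnight (16 hr) compound treatment.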

[12] = qHTS assay to identify small molecule antagonists of the progesterone receptor (PR) signaling pathway - cell viability counter screen (AID 1346798); also: series mostly up to about 92 µM; nearly all actives have a fitted effect of over 50% in size
Summary of the method: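 ATP content as viability readout: CellTiter-Glo luminescence, 30 min room temperature, in PR-UAS-bla HEK293T cells after 16 hr compound/R5020 treatment at 37C and 5% CO2.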

[13] = qHTS assay to identify small molecule agonists of the progesterone receptor (PR) signaling pathway - cell viability counter screen (AID 1346799; calls by dose curve; also: nearly all actives have a fitted effect of over 45% in size)
Summary of the method: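 Cytotoxicity in PR-bla HEK293T cells: 16 h compound, 37C; CellTiter-Glo added post-FRET read; luminescence after 30 min RT.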

[14] = qHTS assay to identify small molecule antagonists of the TGF-beta/Smad signaling pathway - cell viability counter screen (AID 1346824); also: nearly all actives have a fitted effect of over 50% in size
Summary of the method: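 Cytotoxicity counter-screen run in the same wells as the beta-lactamase Smad reporter read: CellTiter-Glo luminescence after 30 min at room temperature. HEK 293T SBE-bla cells had 5 hr compound exposure at 37 C with TGF-beta1 (0.25 ng/mL stock).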

[15] = qHTS assay to identify small molecule agonists of the TGF-beta/Smad signaling pathway - cell viability counter screen (AID 1346829); also: top concentration of the series differs between compounds; nearly all actives have a fitted effect of over 45% in size
Summary of the method: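 Tox21 qHTS format: SBE-bla HEK 293T cells treated with DMSO-dissolved compounds for 5 hr; CellTiter-Glo luminescence after 30 min at room temperature.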

[16] = qHTS assay to identify small molecule agonists of the TGF-beta/Smad signaling pathway (AID 1346859; active = well fitted activation curve with a large enough effect in the signal ratio in the repeat runs, not every such curve was filed as active; the % refers to the signal ratio; also: series mostly up to about 77 µM)
Summary of the method: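 Stable Smad binding element-beta-lactamase HEK 293T cells; 5 hr compound exposure at 37 C under 5% CO2; 2 hr room-temperature substrate step; fluorescence excited at 405 nm, collected at 460 nm and 530 nm.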

[17] = biological target: Thyrotropin-releasing hormone receptor (Homo sapiens) (UniProt P34981); test: qHTS assay to identify small molecule antagonists of the thyrotropin-releasing hormone receptor (TRHR) signaling pathway (AID 1346877; active = well fitted inhibition curve with a large enough effect in the repeat runs, not every such curve was filed as active; also: series mostly up to about 51 µM)
Thyrotropin-releasing hormone receptor (Homo sapiens), sequence (P34981 whole entry, looked up): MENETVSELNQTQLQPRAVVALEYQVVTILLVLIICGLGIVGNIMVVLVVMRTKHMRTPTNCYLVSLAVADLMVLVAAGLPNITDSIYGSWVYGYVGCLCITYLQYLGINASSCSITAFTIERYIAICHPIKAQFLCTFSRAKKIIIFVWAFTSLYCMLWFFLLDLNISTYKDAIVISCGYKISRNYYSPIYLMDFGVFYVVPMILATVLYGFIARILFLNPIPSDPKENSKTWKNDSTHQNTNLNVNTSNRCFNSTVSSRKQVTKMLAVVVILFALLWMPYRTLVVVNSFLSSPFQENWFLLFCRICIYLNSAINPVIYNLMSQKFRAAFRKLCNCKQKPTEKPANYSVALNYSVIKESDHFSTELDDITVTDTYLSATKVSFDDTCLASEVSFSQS
Summary of the method: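 TRHR-expressing HEK293 cells were seeded, cultured 18 h at 37 °C, then loaded with calcium dye for 2 h. Compounds were pre-incubated 5 min at room temperature before 1 nM TRH (final) was added, and kinetic fluorescence was recorded for 3 min.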

[18] = biological target: Thyrotropin-releasing hormone receptor (Homo sapiens) (UniProt P34981); test: qHTS assay to identify small molecule agonists of the thyrotropin-releasing hormone receptor (TRHR) signaling pathway (AID 1346891; calls by dose curve; also: series mostly up to about 58 µM)
Summary of the method: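 In 1536-format, 1500 TRHR-Hek293 cells per well grew 18 h, took up calcium dye for 2 h at 37 °C, received compound, and were read kinetically; 15-point titrations, triplicates.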

[19] = qHTS assay to identify small molecule antagonists of the estrogen receptor beta (ER-beta) signaling pathway - cell viability counter screen (AID 1259382);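 also: HEK293T cells carrying ER-beta-UAS-bla reporter stimulated with estradiol; series mostly up to about 92 µM; nearly all actives have a fitted effect of over 55% in size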
Summary of the method: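 ER-beta-UAS-bla HEK293T cells (2,000/well, 2% charcoal-stripped FBS) were pre-incubated 6 hr at 37C, then given compound plus 1nM final 17-beta-estradiol for 16 hr. Viability was read in the same wells by CellTiter-Glo luminescence after 30 min at room temperature.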

[20] = biological target: Estrogen receptor (Homo sapiens) (UniProt P03372); test: qHTS assay to identify small molecule agonists of the estrogen receptor alpha (ER-alpha) signaling pathway in the presence of an antagonist (AID 1259383; calls by dose curve; also: top concentration of the series differs between compounds; nearly all actives have a fitted effect of over 15% in size)
Estrogen receptor (Homo sapiens), sequence (P03372 whole entry, looked up): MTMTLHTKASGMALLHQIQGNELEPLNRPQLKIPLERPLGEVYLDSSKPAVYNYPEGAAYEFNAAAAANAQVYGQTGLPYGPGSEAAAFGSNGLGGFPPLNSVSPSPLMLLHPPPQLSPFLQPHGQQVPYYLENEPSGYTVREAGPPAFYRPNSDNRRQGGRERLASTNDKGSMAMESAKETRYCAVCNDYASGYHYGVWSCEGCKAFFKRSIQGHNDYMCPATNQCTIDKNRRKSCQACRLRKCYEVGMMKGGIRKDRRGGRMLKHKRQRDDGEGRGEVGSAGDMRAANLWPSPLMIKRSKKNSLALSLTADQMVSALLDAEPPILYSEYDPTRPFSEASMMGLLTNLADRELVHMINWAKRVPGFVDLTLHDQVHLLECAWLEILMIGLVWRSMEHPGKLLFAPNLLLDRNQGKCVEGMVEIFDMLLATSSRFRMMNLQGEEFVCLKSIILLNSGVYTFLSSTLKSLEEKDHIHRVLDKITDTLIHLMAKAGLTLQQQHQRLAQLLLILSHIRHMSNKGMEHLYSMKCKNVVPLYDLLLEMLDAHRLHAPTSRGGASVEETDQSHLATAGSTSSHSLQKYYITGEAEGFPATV
Summary of the method: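 VM7Luc4E2 cells (endogenous full-length ER-alpha, 4×ERE-luciferase) were precultured 5 days in phenol red-free medium with 10% charcoal-stripped FBS, given 10.0nM ICI-182,780 (final), then treated with compounds at 15 concentrations for 22hr at 37C; luminescence read with ONE-Glo.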
% is scaled to controls: 0 for no effect and ±100 for the full control effect.

CC(C)C1CCC(O)CC1 (stereo unspecified)
inactive: Potency [1] | Potency [2] | Potency [3] | Potency [4] | Potency [5] | Potency [6] | outcome [7] | outcome [8] | Potency [9] | Potency [10] | Potency [11] | Potency [12] | Potency [13] | outcome [14] | outcome [15] | outcome [16] | outcome [17] | Potency [18]

C=C(C)C(=O)OCC(O)CO (stereo unspecified)
inactive: Potency [1] | Potency [2] | Potency [3] | Potency [4] | Potency [5] | Potency [6] | outcome [19] | outcome [8] | Potency [9] | Potency [10] | Potency [11] | Potency [12] | Potency [13] | outcome [14] | outcome [15] | outcome [16] | outcome [17] | Potency [18]

O=C(O)Cc1csc(-c2ccc(Cl)cc2)n1
inactive: Potency [1] | Potency [2] | Potency [3] | Potency [4] | Potency [5] | Potency [6] | outcome [19] | outcome [20] | outcome [7] | outcome [8] | Potency [9] | Potency [12] | Potency [13] | outcome [14] | outcome [15] | Potency [18]

CCCCN(CCC(=O)OCC)C(C)=O
inactive: Potency [1] | Potency [2] | Potency [3] | Potency [4] | Potency [5] | outcome [19] | outcome [20] | outcome [8] | Potency [9] | Potency [11] | Potency [12] | Potency [13] | outcome [14] | outcome [16] | Potency [18]

CCCCCCCCCCOc1cc2c(=O)c(C(=O)OCC)c[nH]c2cc1OCC
inactive: activity change, negative = inhibition [1] 27.8% [at 8.39 µM] | activation [2] -0.652% [at 8.39 µM] | activity, negative = inhibition [3] 11.6% [at 8.39 µM] | activity change, negative = cytotoxicity [4] 0.727% [at 8.39 µM] | activity change, negative = cytotoxicity [5] 7.19% [at 8.39 µM] | activity change, negative = cytotoxicity [19] 5.47% [at 8.39 µM] | activation [20] 0.417% [at 8.39 µM] | cAMP activity change [7] -4.45% [at 8.39 µM] | activity change, negative = inhibition [8] 0.172% [at 8.39 µM] | activity change, negative = cytotoxicity [9] -3.47% [at 8.39 µM] | activity change, negative = inhibition [11] -0.779% [at 8.39 µM] | activity change, negative = cytotoxicity [12] 1.18% [at 8.39 µM] | activity change, negative = cytotoxicity [13] -5.75% [at 8.39 µM] | viability change, negative = cytotoxic [14] 0.981% [at 6.97 µM] | activity change, negative = cytotoxicity [15] 0.83% [at 6.97 µM] | activation [16] 0.379% [at 6.97 µM] | activity, negative = inhibition [17] 0.403% [at 4.65 µM] | activation [18] 0.481% [at 5.23 µM]

CC(COc1ccccc1)NN (stereo unspecified)
inactive: Potency [1] | Potency [2] | Potency [3] | Potency [4] | Potency [5] | outcome [19] | outcome [20] | outcome [7] | outcome [8] | Potency [9] | Potency [10] | Potency [11] | Potency [12] | Potency [13] | outcome [14] | outcome [16]

C=COCC1CCC(COC=C)CC1 (stereo unspecified)
inactive: Potency [1] | Potency [2] | Potency [3] | Potency [4] | Potency [5] | outcome [19] | outcome [20] | outcome [7] | outcome [8] | Potency [9] | Potency [11] | Potency [12] | Potency [13] | outcome [14] | outcome [15] | outcome [16]

CC1CCC(CO)CC1 (stereo unspecified)
inactive: Potency [1] | Potency [2] | Potency [3] | Potency [4] | Potency [5] | Potency [6] | outcome [19] | outcome [20] | outcome [7] | outcome [8] | Potency [9] | Potency [10] | Potency [12] | Potency [13] | outcome [14] | outcome [15] | outcome [16] | outcome [17] | Potency [18]

From PubChem BioAssay (Tox21)
